Our source for the Potency and viability values is PubChem BioAssay (NCATS).

Experiment [1] is described as follows: Quantitative High-Throughput drug screen in 47 multiple myeloma cell lines against the NCATS MIPE library collection: MM1R_ATCC cell viability assay (AID 1918981). Note: nearly all actives have a fitted effect of over 35% in size. A digest of the protocol: (§1)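 500 cells/well per myeloma line exposed to pinned MIPE 4.0 compounds for 48 h at 37 °C, 5% CO2. Viability read as ATP by CellTiter-Glo luminescence, normalised to DMSO-only (100%) and media-only (0%) wells.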

Experiment [2] in a line: Quantitative High-Throughput drug screen in 47 multiple myeloma cell lines against the NCATS MIPE library collection: LP1_DSMZ cell viability assay (AID 1918982). Note: nearly all actives have a fitted effect of over 35% in size. In a few lines: as §1
A short description of experiment [3]: Quantitative High-Throughput drug screen in 47 multiple myeloma cell lines against the NCATS MIPE library collection: KMS28PE_JCRB cell viability assay (AID 1918983). Note: nearly all actives have a fitted effect of over 35% in size. In a few lines: as §1
Experiment [4] can be described thus: Quantitative High-Throughput drug screen in 47 multiple myeloma cell lines against the NCATS MIPE library collection: L363_DSMZ cell viability assay (AID 1918984). Note: nearly all actives have a fitted effect of over 40% in size. In a few lines: as §1
Experiment [5] in a line: Quantitative High-Throughput drug screen in 47 multiple myeloma cell lines against the NCATS MIPE library collection: KMS34_JCRB cell viability assay (AID 1918985). Note: nearly all actives have a fitted effect of over 40% in size. In a few lines:
as §1

The nature of experiment [6]: Quantitative High-Throughput drug screen in 47 multiple myeloma cell lines against the NCATS MIPE library collection: OCIMY7_PLB cell viability assay (AID 1918987). Note: nearly all actives have a fitted effect of over 65% in size. In a few lines:
as §1

Experiment [7] in a line: Quantitative High-Throughput drug screen in 47 multiple myeloma cell lines against the NCATS MIPE library collection: OCIMY5_PLB cell viability assay (AID 1918988). Note: nearly all actives have a fitted effect of over 65% in size. A digest of the protocol:
as §1

The nature of experiment [8]: Quantitative High-Throughput drug screen in 47 multiple myeloma cell lines against the NCATS MIPE library collection: OPM1_PLB cell viability assay (AID 1918989). Note: nearly all actives have a fitted effect of over 40% in size. A digest of the protocol: as §1
Experiment [9] is described as follows: Quantitative High-Throughput drug screen in 47 multiple myeloma cell lines against the NCATS MIPE library collection: U266_ATCC cell viability assay (AID 1919864). Note: nearly all actives have a fitted effect of over 35% in size. A digest of the protocol:
as §1

Experiment [10] can be described thus: Quantitative High-Throughput drug screen in 47 multiple myeloma cell lines against the NCATS MIPE library collection: SKMM1_PLB cell viability assay (AID 1919863). For viability: series mostly up to about 46 µM. Note: nearly all actives have a fitted effect of over 35% in size. The note with it: SKMM1 myeloma viability, CellTiter-Glo ATP, 48 h; viability: stronger effect = lower value. A digest of the protocol:
as §1

Structures are written as SMILES. Results filed as inconclusive are left out. Values without a mark were called inactive. The source made the active and inactive calls. Calls come from the whole dose curve; as a rule, active = well fitted cell-killing curve with a large enough effect; inconclusive = small, poorly fitted or top-dose-only effect, or effect the other way; inactive = no such curve, though single readings can be large or run the other way.
Potency is the fitted concentration of half-maximal effect.

Take `CCN(CC)CCCCNc1ncc2cc(-c3cc(OC)cc(OC)c3)c(NC(=O)NC(C)(C)C)nc2n1`: the Potency is 23.5 µM (active) in experiment [1]; 16.6 µM (active) in experiment [2]; 6.62 µM (active) in [3]; 14.8 µM (active) in experiment [4]; 33.2 µM (active) in experiment [5]; 18.7 µM (active) in experiment [6]. Moreover, the Potency in experiment [7] is 16.6 µM (active); in [8], 14.8 µM (active); in experiment [9], 18.7 µM (active).
Regarding `C1=CCOCc2cc(ccc2OCCN2CCCC2)Nc2nccc(n2)-c2cccc(c2)OCC1`, the Potency was 2.64 µM (active) in experiment [1]; 2.64 µM (active) in experiment [2]; 3.72 µM (active) in [3]; 0.743 µM (active) in experiment [4]; 2.35 µM (active) in [5]; 1.18 µM (active) in experiment [6]. Besides, the values for the Potency in experiment [7], in experiment [8] and in experiment [10] were 2.35 µM (active), 3.32 µM (active) and 9.35 µM (active), respectively.
In the case of `Nc1nc(NCCNc2ncc(-n3ccnc3)c(-c3ccc(Cl)cc3Cl)n2)ccc1[N+](=O)[O-]`, the Potency was 16.6 µM (active) in experiment [1]; 11.8 µM (active) in [2]; 23.5 µM (active) in experiment [3]; 5.26 µM (active) in [4]; 5.26 µM (active) in experiment [6]; 18.7 µM (active) in experiment [7]. Further, in experiment [8], the Potency is 5.26 µM (active).
For `CC(C)CC(=O)Nc1n[nH]c2c1CN(C(=O)C1CCN(C)CC1)C2(C)C`, the Potency in [1] is 0.662 µM (active); in experiment [2], 1.87 µM (active); in experiment [3], 1.18 µM (active); in [4], 0.833 µM (active); in experiment [5] it was 1.18 µM (active); in experiment [6], 1.66 µM (active). The Potency in [7] is 1.32 µM (active); in [10], 4.69 µM (active); in experiment [9] it was 1.87 µM (active).
As to `CN1c2cc(O)c(N=NC(N)=O)cc2CC1S(=O)(=O)O` (centres undefined), the Potency result in [1], in experiment [2], in [3], in experiment [4], in [5] and in experiment [7] was “inactive” throughout. Also, the viability in experiment [10] was 97.7%.
`O=C(NC1CCNCC1)c1[nH]ncc1NC(=O)c1c(Cl)cccc1Cl`: the Potency in experiment [1] is 0.296 µM (active); in experiment [2], 0.264 µM (active); in experiment [3], 0.235 µM (active); in [4] it was 0.469 µM (active); in [5], 0.418 µM (active); in experiment [6] it was 3.72 µM (active). The Potency is 1.87 µM (active) in experiment [8] and 0.526 µM (active) in experiment [10].
Take `c1cc(-c2cnn3cc(-c4ccc(OCCN5CCCCC5)cc4)cnc23)ccn1`: the Potency in experiment [1] was 18.7 µM (active); in [2], 13.2 µM (active); in [3], 11.8 µM (active); in [5] it was 13.2 µM (active); in experiment [6], 2.09 µM (active); in [7], 4.69 µM (active). Further, the Potency in [8] was 4.18 µM (active); in experiment [10], 20.9 µM (active); in [9] it was 13.2 µM (active). Moreover, the Potency entry in experiment [4] is “inactive”.
In the case of `CC(C)(C)c1cnc(CSc2cnc(NC(=O)C3CCNCC3)s2)o1`, the Potency in experiment [1] was 0.105 µM (active); in experiment [2] it was 0.105 µM (active); in experiment [3], 0.132 µM (active); in experiment [4], 0.166 µM (active); in experiment [5], 0.296 µM (active); in [6], 2.35 µM (active). Besides, the Potency in [7] was 0.0743 µM (active); in experiment [8], 0.296 µM (active); in [10], 0.264 µM (active); in experiment [9] it was 0.118 µM (active).
As for `O=C(c1ccc(Nc2nccc(-c3cc4ccccc4s3)n2)cc1)N1CCC(N2CCCC2)CC1`, the Potency in experiment [1] is 16.6 µM (active); in experiment [2] it was 20.9 µM (active); in experiment [3], 16.6 µM (active); in experiment [4], 1.48 µM (active); in [5] it was 11.8 µM (active); in experiment [6], 2.35 µM (active). Moreover, the Potency is 8.33 µM (active) in experiment [7], 5.26 µM (active) in experiment [8] and 23.5 µM (active) in experiment [10].
Consider `CC(=O)Nc1nc(C)c(-c2ccc(Cl)c(S(=O)(=O)NCCO)c2)s1`, for which the Potency in [1] is 7.43 µM (active); in [2], 3.32 µM (active); in experiment [3], 16.6 µM (active); in experiment [4], 1.18 µM (active); in experiment [6], 0.105 µM (active); in experiment [7], 9.35 µM (active). Besides, the Potency in experiment [8] was 2.96 µM (active); in experiment [9], 6.62 µM (active).
Regarding `CCS(=O)(=O)c1cccc(-c2cc(C(=O)NC3CCN(C)CC3)c(C)c3[nH]c4ncc(C)cc4c23)c1`, the Potency in [1] is 1.66 µM (active); in experiment [2], 7.43 µM (active); in experiment [3], 1.87 µM (active); in experiment [4] it was 1.48 µM (active); in experiment [5], 0.935 µM (active); in experiment [6], 4.18 µM (active). Also, the Potency is 1.48 µM (active) in experiment [7], 0.59 µM (active) in experiment [8], 8.33 µM (active) in experiment [10] and 0.935 µM (active) in experiment [9].
Take `CC[C@H]1CN2CCc3cc(OC)c(OC)cc3[C@H]2C[C@@H]1C[C@@H]1NCCc2cc(OC)c(OC)cc21`: the Potency is 0.187 µM (active) in [1]; 0.332 µM (active) in experiment [2]; 0.296 µM (active) in experiment [3]; 0.059 µM (active) in [4]; 0.132 µM (active) in [5]; 0.526 µM (active) in experiment [6]. Besides, the Potency was 0.187 µM (active) in [7], 0.235 µM (active) in [8], 0.296 µM (active) in [10] and 0.0935 µM (active) in experiment [9].
Take `CN1CCC(CNc2ccc3ncc(-c4cccc(OC(F)(F)F)c4)n3n2)CC1`: the Potency in [1] is 20.9 µM (active); in [2], 26.4 µM (active); in experiment [3], 18.7 µM (active); in experiment [4], 7.43 µM (active); in [5], 20.9 µM (active); in [6], 4.69 µM (active). Besides, the Potency in experiment [7] was 14.8 µM (active); in [8], 6.62 µM (active); in experiment [10], 23.5 µM (active); in [9], 9.35 µM (active).
For the compound `Cc1ccc(C(=O)Nc2ccc(CN3CCN(C)CC3)c(C(F)(F)F)c2)cc1C#Cc1cnc2cccnn12`, the Potency in experiment [1] is 3.32 µM (active); in [2], 5.9 µM (active); in experiment [3], 5.9 µM (active); in [4], 0.833 µM (active); in experiment [5], 3.32 µM (active); in experiment [6] it was 0.264 µM (active). The results for the Potency in experiment [8] and in experiment [10] were 0.59 µM (active) and 5.9 µM (active), respectively.
